# Source: PubChem
# A selection: hits, their analogues and other compounds. The true share with any hit is near 2.4%.
# D2 ag-1 – agonists of human D2 dopamine receptor (beta-arrestin) | P14416 | DiscoveRx PathHunter D2 beta-arrestin, luminescence, 90 min; 100% = 57 uM dopamine signal | activation, % (no concentration beside the values) | 360,000 tested, 0.084% active | AID 624465; in the data active = activation above about 40%; inconclusive = between about 15% and that limit
#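 Agonist mode: compounds alone added to overnight-plated D2 PathHunter cells for 90 min at 37 C, with 57 uM final dopamine (EC100) defining full response. Beta-arrestin recruitment detected by chemiluminescent reagent, read after 1 h at ambient temperature.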
# D2 ag-2 – activates the human D2 dopamine receptor. P14416. HEK293 T-REx D2 cells, calcium flux agonist mode. activation, % at 2 µM. 340,000 tested, 0.53% active;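 active = activation over 3 SD above normal in the single-dose calcium agonist read, cut at about 30% in these data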; also: 0% is about no effect
#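 Agonism is scored from calcium flux in a force-coupled, inducible HEK293 cell line expressing D2, read kinetically for 180 s after compound addition against dopamine controls.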
# D2 PAM-1 – D2 dopamine receptor (human) potentiation. P14416. HEK293 T-REx D2, calcium flux, EC20 dopamine potentiation. AID 485347. potentiation, % at 10 µM. 340,000 tested, 0.34% active;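 active = potentiation over 3 SD above the plate norm, cut at about 30% in these data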; also: 0% is about no effect
#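 Tetracycline-induced Hek293 Trex D2 cells, force-coupled to calcium, loaded with no-wash calcium dye. Compound added with 180 s kinetic read for agonism, then EC20 dopamine and a further 180 s read for potentiation.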
# D2 antagonist – D2 dopamine receptor (human) antagonism; HEK293 TREx D2 cells, calcium flux, dopamine EC80; AID 485344; P14416; 340,000 tested, 2% active; inhibition, % at 10 µM; in the data active = inhibition above about 30%; inactive = below that, where a call was filed; also: 0% is about no effect
#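 Measurement of antagonist activity uses fluorescent calcium dye in inducible HEK293 T-REx D2 cells: 10 s baseline, compound addition with 180 s read, EC80 dopamine addition with a further 180 s read.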
# D2 PAM-2 – human D2 receptor positive allosteric modulation. P14416. DiscoveRx D2 beta-arrestin cells, luminescence, 90 min; 100% = 57 uM dopamine signal. 360,000 tested, 0.23% active. potentiation, % (concentration not given with the values); in the data active = potentiation above about 50%; inconclusive = mostly about 30% to 49%
#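 D2 cells co-treated with compound plus 50 nM dopamine (EC20) for 90 min at 37 deg C to detect potentiation. Beta-arrestin recruitment was read as enzyme-fragment luminescence after 1 h at ambient temperature. Full response was set by 57 uM dopamine.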
# D3 ag – confirmation of human D3 dopamine receptor agonists, beta-arrestin. shares compounds with D2 ag-2. DiscoveRx D3 beta-arrestin cells, luminescence, 90 min. Potency, µM (highest dose often 76.9 µM), for the others: top-dose activation, actives largely listed as activators. 2,300 tested, 4% active. AID 720506;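 also: potency is read from the fitted curve at half-maximal effect; 100% = dopamine control response; nearly all actives have a fitted effect of over 70% in size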
# Target sequence (P35462 whole entry, looked up): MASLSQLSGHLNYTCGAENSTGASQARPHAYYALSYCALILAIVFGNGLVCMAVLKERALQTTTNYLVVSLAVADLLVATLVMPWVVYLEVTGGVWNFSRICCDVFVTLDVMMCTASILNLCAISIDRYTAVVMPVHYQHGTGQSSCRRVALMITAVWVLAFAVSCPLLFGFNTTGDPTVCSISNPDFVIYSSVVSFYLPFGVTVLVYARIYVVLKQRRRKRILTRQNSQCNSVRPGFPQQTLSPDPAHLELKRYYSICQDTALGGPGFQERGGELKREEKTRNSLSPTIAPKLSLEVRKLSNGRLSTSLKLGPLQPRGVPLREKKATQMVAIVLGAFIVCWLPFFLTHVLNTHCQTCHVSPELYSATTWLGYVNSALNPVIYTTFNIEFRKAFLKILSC
# D2 ag-3 – D2 receptor agonism, beta-arrestin counterscreen; shares compounds with D2 ag-2; Potency, µM (doses to about 76.9 µM), without a hit: at the highest dose activation, most hits filed as activators; DiscoveRx PathHunter D2 beta-arrestin, luminescence, 90 min; response scale: percent relative to full dopamine signal; 2,300 tested, 5.9% active; also: potency is read from the fitted curve at half-maximal effect; % of control where 0% means no effect; nearly all actives have a fitted effect of over 70% in size
# Active calls of the source: *; ? = inconclusive; nt = not tested or not shown. Unless noted, calls follow the shape of the dose curve; as a rule, active = well fitted activation curve with a large enough effect; inconclusive = small, poorly fitted or top-dose-only effect; inactive = flat fitted curve, though single readings scatter.
SMILES,D2 ag-1,D2 ag-2,D2 PAM-1,D2 antagonist,D2 PAM-2,D3 ag,D2 ag-3
CCOC(=O)N1CCN(C(=O)C2CCN(S(=O)(=O)c3c(C)cc(C)cc3C)CC2)CC1,1,nt,nt,nt,1,nt,nt
Nc1nc(CN2CCN(Cc3ccccc3)CC2)nc(Nc2ccccc2)n1,-3,0,9,-1,-21,nt,nt
OC(CSc1ccc(F)cc1)CN1CCN(c2ccccc2)CC1 (stereo unspecified),?,80*,-24,76*,-17,-3%,20%
CCc1ccc(NC(=O)CC2C(=O)N(c3cccc(OC)c3)C(=O)N2C2CCCC2)cc1 (stereo unspecified),nt,0,-4,nt,nt,nt,nt
Cc1ccc(SCCNC(=S)Nc2ccc(C)cc2C)cc1,-2,27,-15,2,1,-10%,-2%
COc1ccc(OC)c(CCNC(=O)Cn2ccc3cc(S(=O)(=O)N4CCCCC4)ccc32)c1,nt,-1,nt,nt,nt,nt,nt
CCOC(=O)N1CCc2[nH]c3ccc(C)cc3c2C1,3,29,21,-16,-13,-8%,0%
COc1cccc(-c2ccc3ncnc(NCc4cccc(C)c4)c3c2)c1,nt,0,-7,-5,nt,nt,nt
CCC(C)Nc1nc(-c2cccc(OC)c2O)nc2ccccc12 (stereo unspecified),2,5,-7,9,?,6%,13%
Cc1ccc(NC(=O)C2CCN(c3nc4ccccc4[nH]3)CC2)c(C)c1,nt,-1,-10,nt,nt,nt,nt
COc1cccc(CNC(=O)CSc2c3c(nc4ccc(Cl)cc24)CCCC3)c1OC,nt,0,10,nt,nt,nt,nt
Cc1ccc(NC(=O)CNC(=O)c2ccc3c(c2)OCO3)nc1,2,1,-2,5,-9,-14%,-4%
COc1ccc(-n2ncc3c(NCc4ccco4)ncnc32)cc1,1,-1,18,-4,-1,nt,nt
CCOC(=O)c1ccc2[nH]c3c(c2c1)CN(C)CC3,-4,0,1,16,-10,nt,nt
CCN1CCc2c(sc(-n3cccc3)c2C(C)NC(=O)Nc2cc(Cl)c(OC)cc2OC)C1 (stereo unspecified),nt,2,-4,nt,nt,nt,nt
COc1ccccc1N1CCN(CC(O)COc2ccc(S(=O)(=O)N3CCOCC3)cc2)CC1 (stereo unspecified),?,71*,-17,92*,-19,-6%,?
COc1ccc(CCn2c(C3CCCCC3)nc3c(c(=O)c4ccccc4n3C)c2=O)cc1,-4,10,-7,18,-8,nt,nt
O=C(O)CC1S/C(=N/N=C2CCCCC2)N(c2ccccc2)C1=O (stereo unspecified),-1,0,10,-12,-1,nt,nt
COc1cc(C(=O)CCN2CCC(c3ccccc3)C2)cc(OC)c1OC (stereo unspecified),-4,46*,-26,24,-39,-9%,-3%
COc1ccc(S(=O)(=O)N2CCOCC2)cc1NC(=O)COc1ccccc1OC,0,0,2,-40,-3,nt,nt
O=C(CSCc1c[nH]c(=O)[nH]c1=O)OCC(=O)c1ccc(Br)cc1,-9,nt,nt,nt,-12,-15%,-7%
CCOc1ccc(NC(=O)Cn2c(=O)c(CNc3ccc(CC)cc3)cc3cc4c(cc32)OCO4)cc1,nt,1,5,nt,nt,nt,nt
Cc1ccc(S(=O)(=O)NCC(c2cccnc2)N2CCN(Cc3ccccc3)CC2)cc1 (stereo unspecified),-1,13,-7,-8,-7,nt,nt
COc1ccc(S(=O)(=O)Nc2ccc(Oc3ncccn3)c(Cl)c2)cc1,-2,1,-9,-6,4,nt,nt
C=CCn1c(SCC(=O)c2ccc(O)c(O)c2)nnc1-c1cccc(OC)c1,1,41*,-45,2,-4,5%,9%
SMILES,D2 ag-1,D2 ag-2,D2 PAM-1,D2 antagonist,D2 PAM-2,D3 ag,D2 ag-3
O=C(CCN1CCCCCC1)Nc1cccc(F)c1,-3,0,-20,-7,-18,nt,nt
Cc1ccccc1CN1CCN(CC(=O)NCCCN2CCN(c3ccc(F)cc3)CC2)C1=O,-2,5,-16,64*,-37,0%,22%
COc1cc(/C=N/NC(=O)c2ccc(CN3c4cccc5cccc(c45)S3(=O)=O)cc2)cc(OC)c1O,7,1,2,-4,0,nt,nt
COc1cccc(OCC(O)CN2CCN(c3ncccn3)CC2)c1 (stereo unspecified),?,78*,-17,69*,3,15%,?
COC(CNC(=O)Cn1nc(Cc2ccncc2)c2ccccc2c1=O)OC,2,0,2,-13,-12,-1%,4%
COc1ccc(OC)c(-c2nc(CN3CCN(C(=O)c4ccco4)CC3)c(C)o2)c1,8,49*,-11,16,-11,5%,7%
COc1ccc2c(c1)[nH]c1c(=O)n(Cc3ccco3)cnc12,-3,32*,-18,1,-4,-7%,-3%
O=C(c1ccco1)N1CCN(CCOCCOc2cccc3ccccc23)CC1,?,66*,-18,77*,20,7.9µM*,25µM*
CCCCN(C(=O)c1ccc2c(c1)OCO2)C1CCS(=O)(=O)C1 (stereo unspecified),-3,2,2,-26,0,nt,nt
CN=c1scc(-c2ccc(F)cc2)n1/N=C/c1ccc(O)c(O)c1,103*,32*,nt,76*,?,13µM*,32µM*
Cc1ccc(NC(=O)CN2CCN(c3ccccn3)CC2)cc1S(=O)(=O)N(C)C,58*,69*,-24,77*,8,1.4µM*,14µM*
CN(C)S(=O)(=O)c1cc(NC(=O)CN2CCN(c3ccccc3)CC2)ccc1Cl,?,71*,-19,64*,15,50µM*,?
Clc1ccc(CN2CCN(c3ncccn3)CC2)cc1,68*,73*,-17,85*,53*,?,2.8µM*
CCOc1ccc(/C=N/NC(=O)c2cc(-c3ccccc3)nc3ccccc23)cc1O,-5,nt,nt,nt,-9,1%,7%
Cn1c2ccccc2c(=O)c2c(=O)n(C3CCCCCC3)c(C3CCCCC3)nc21,-3,40*,-10,-6,-11,-12%,-1%
CC1CCCCN1CCCNC(=O)c1ccc2c(c1)sc1nc(-c3ccc(F)cc3)cn12 (stereo unspecified),nt,0,6,nt,nt,nt,nt
O=C(CSc1ncccn1)Nc1cccc2ccccc12,-1,0,12,19,2,-2%,-3%
Cc1nn2c(C)c(C(=O)NC(C)(C)C)cnc2c1-c1ccc(F)cc1,nt,0,1,nt,nt,nt,nt
CCOc1ccc(Nc2cc(C)nc3nncn23)cc1,nt,1,10,nt,nt,nt,nt
COc1ccc(CC(=O)NCC(c2cccs2)S(=O)(=O)c2ccc(Cl)cc2)cc1 (stereo unspecified),nt,0,-2,nt,nt,nt,nt
